Inconclusive results are not listed. The source made the active and inactive calls. The calls were made as follows: active = hit-call score of the fitted dose curve at least 0.9, where 1 is the maximum; inconclusive = response in the unintended direction; inactive = score below 0.9.
Assay: CCTE_Mundy_HCI_iCellGluta_NOG_NeuriteLength: CCTE's Neurite Outgrowth Assay in iCellGluta cells for Neurite Length, Mundy Lab (AID 2284318)
Procedure: CCTE_Mundy_HCI_iCellGluta_NOG is a multiplexed, cell-based-readout assay that uses iCell GlutaNeurons from FUJIFILM Cellular Dynamics, Inc. (FCDI), human glutamatergic enriched neurons derived from induced pluripotent stem (iPS) cells, with measurements taken at 50.33 hours after chemical dosing in a microplate: 96-well plate.CCTE_Mundy_HCI_iCellGluta_NOG_NeuriteLength is one of four components of the CCTE_Mundy_HCI_iCellGluta_NOG assay. It measures neurite outgrowth related to neurite length using High Content Imaging of fluorescently labelled markers.Data from the assay component CCTE_Mundy_HCI_iCellGluta_NOG_NeuriteLength was analyzed at the endpoint CCTE_Mundy_HCI_iCellGluta_NOG_NeuriteLength in the positive analysis fitting direction relative to DMSO as the negative control and baseline of activity. Using a type of morphology reporter, loss-of-signal activity can be used to understand developmental effects.
Exposure starts 2 hours post-plating by adding 10 ul of the working solution to 90 ul of media in the wells for a 1/10 dilution. Forty-eight hours after chemical treatment cells are fixed by direct addition of 100 ul of warm (37C) Dulbecco's phosphate buffered saline (DPBS) fixative solution containing 8% paraformaldehyde, 8% sucrose, and 0.1% of 3 mg/ml Hoechst 33342 into each well. Primary antibodies are prepared by dilution in Immunocytochemical Staining Buffer (ISB), 10X Dulbecco's PBS, 0.1% Saponin, 5% Bovine Serum Albumin, 0.5% NaN3 (Sodium Azide) and betaIII-tubulin (rabbit anti-betaIII-tubulin, 1:800) followed by Alexa Fluor-488 secondary (1:500) to label neuronal cell bodies and neurites. A Cellomics ArrayScan VTi HCS Reader is used for automated image acquisition and analysis of neurite outgrowth.

| Structure (SMILES) | outcome | AC50 |
| --- | --- | --- |
| CC(C)O | inactive | – |
| CC(=O)N[C@@H](CC(=O)O)C(=O)O | inactive | – |
| CC(CNC(=S)[S-])NC(=S)[S-].[Zn+2] (stereo unspecified) | – | 13 µM (active) |
| Cc1[nH]n(C)c(=O)c1C(=O)c1ccc(C(F)(F)F)cc1S(C)(=O)=O | inactive | – |
| C[C@@H]1CC[C@@H](C(C)(C)O)[C@H](O)C1 | inactive | – |
| CCCCCC=C(C)C(CC)CCO (stereo unspecified) | inactive | – |
| C[C@@H]1CCO[C@H]2Cn3cc(C(=O)NCc4ccc(F)cc4F)c(=O)c(O)c3C(=O)N12 | inactive | – |
| O=C1CC2(CCCC2)CC(=O)N1CCCCN1CCN(c2ncccn2)CC1 | inactive | – |
| CC(C)c1nn(C(=O)NC(C)(C)C)c(=O)n1N | inactive | – |
| CCCCCC(C)(CC)C(=O)NC (stereo unspecified) | inactive | – |
| BrC1CC(Br)CC(Br)CC(Br)CC(Br)CC(Br)C1 (stereo unspecified) | – | 3.77 µM (active) |

From PubChem BioAssay (EPA / NIEHS)
